Laboratory results from PubChem BioAssay (NCI).
The panel holds about 83,000 compounds, 20% with a hit somewhere; the sample as a whole holds those more often.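 Interpretation: 100, growth as untreated; towards 0, rising growth inhibition; 0, no net growth; 0 to -100, cell death. Compounds scoring below 10 were considered active.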 Values without a mark were called inactive. The source made the active and inactive calls.

How the values were obtained:
Assay in all cases: NCI-60 one-dose screen, 48 h (100 = growth as untreated, 0 = no growth, -100 = all killed)
Conditions in all cases: 10 µM
DU-145 prostate = tested on: DU-145 prostate
K-562 leukemia = tested on: K-562 leukemia
MALME-3M melanoma = tested on: MALME-3M melanoma
MDA-MB-231 breast = tested on: MDA-MB-231 breast
RXF 393 renal = tested on: RXF 393 renal
SF-268 CNS = tested on: SF-268 CNS
SF-295 CNS = tested on: SF-295 CNS
SF-539 CNS = tested on: SF-539 CNS
UACC-257 melanoma = tested on: UACC-257 melanoma
M14 melanoma = tested on: M14 melanoma
HCT-15 colon = tested on: HCT-15 colon
HT29 colon = tested on: HT29 colon
SNB-75 CNS = tested on: SNB-75 CNS
SNB-19 CNS = tested on: SNB-19 CNS
U251 CNS = tested on: U251 CNS
PC-3 prostate = tested on: PC-3 prostate
SK-MEL-5 melanoma = tested on: SK-MEL-5 melanoma
UACC-62 melanoma = tested on: UACC-62 melanoma
LOX IMVI melanoma = tested on: LOX IMVI melanoma
SK-MEL-28 melanoma = tested on: SK-MEL-28 melanoma

| Structure (SMILES) | growth (DU-145 prostate) | growth (K-562 leukemia) | growth (MALME-3M melanoma) | growth (MDA-MB-231 breast) | growth (RXF 393 renal) | growth (SF-268 CNS) | growth (SF-295 CNS) | growth (SF-539 CNS) | growth (UACC-257 melanoma) | growth (M14 melanoma) | growth (HCT-15 colon) | growth (HT29 colon) | growth (SNB-75 CNS) | growth (SNB-19 CNS) | growth (U251 CNS) | growth (PC-3 prostate) | growth (SK-MEL-5 melanoma) | growth (UACC-62 melanoma) | growth (LOX IMVI melanoma) | growth (SK-MEL-28 melanoma) |
| --- | --- | --- | --- | --- | --- | --- | --- | --- | --- | --- | --- | --- | --- | --- | --- | --- | --- | --- | --- | --- |
| C=CCn1c(SCC(=O)Nc2ccc(C(=O)/C=C/c3ccc(OC)cc3)cc2)nnc1-c1ccc(OC)c(OC)c1 | 97.7% | 63.6% | 110% | 72.3% | 84.7% | 84.1% | 93.5% | 102% | 84.6% | 89.6% | 83.8% | 89.8% | 76.4% | 89% | 87.4% | 67.2% | 62.8% | 75.7% | 86.5% | 105% |
| CCN(CC)CCOc1ccc2c(c1O)C(=O)c1ccccc1C2=O | 95.4% | 71.6% | 109% | 82.8% | 77.7% | 90.1% | 91.5% | 91.9% | 94.7% | 92% | 74.4% | 68.1% | 79.1% | 82.6% | 77.3% | 85.3% | 81.2% | 90.5% | 76.6% | 102% |
| CC[C@H]1OC(=O)[C@H](C)[C@@H](O[C@H]2C[C@@](C)(OC)[C@@H](O)[C@H](C)O2)[C@H](C)[C@@H](O[C@@H]2O[C@H](C)C[C@H](N(C)C)[C@H]2O)[C@](C)(OC)C/C(C)=C2/O[C@@]1(C)C=C2C | 76.9% | -19.6% (active) | -80% (active) | -44.2% (active) | 21.3% | 64.1% | 95.5% | 64.7% | 17.7% | -75.1% (active) | -33.5% (active) | -7.11% (active) | 49.1% | 57.4% | 2.36% (active) | 53.3% | 18.8% | -83.8% (active) | -85.1% (active) |  |
| COc1cc(-c2nn(-c3ccc(NC(=O)NCCNS(=O)(=O)c4ccc(F)cc4)cc3)cc2-c2ccncc2)ccc1Cl | 8.28% (active) | 2.45% (active) | 24.8% | -30.7% (active) | 2.59% (active) | 7.56% (active) | -39.5% (active) | -46.4% (active) | 41.2% | -18% (active) | 47.7% | -24.9% (active) | 13.8% | 31% | 4.44% (active) | 8.93% (active) | -63.6% (active) | 25.7% | 1.79% (active) | 26.4% |
| O=C(/C=C/C=C/c1c(C2CC2)nc2ccccc2c1-c1ccc(F)cc1)c1cccs1 | 20.4% | 5.43% (active) | -35.1% (active) | 25.1% | -54.2% (active) | 43.4% | 18.3% | -32.8% (active) | -35.4% (active) | 3.19% (active) | 18.6% | -38.5% (active) | 43.4% | 42.3% | -19.4% (active) | 24.9% | -77.1% (active) | 13.3% | -71.5% (active) | -2.12% (active) |
| CN(C)CCCOc1ccccc1NC1=C(Cl)C(=O)C(Nc2ccccc2OCCCN(C)C)=C(Cl)C1=O | -97.2% (active) | -25.3% (active) | -77.6% (active) | -71.9% (active) | -98.2% (active) | -88.1% (active) | -58.8% (active) | -96.6% (active) | -92.9% (active) | -68.8% (active) | -49% (active) | -51% (active) | 35% | -87.1% (active) | -86.1% (active) | -20.8% (active) | -96.3% (active) | -77.8% (active) | -74.9% (active) | 14.1% |
| COc1ccc(-c2n[nH]nc2-c2cc(OC)c3c(c2OC)OCO3)cc1 | 10.2% | 10.7% | 61.7% | 32% | -9.08% (active) | 48.8% | 4.67% (active) | -2.99% (active) | 48% | 20.6% | 35.5% | 4.41% (active) | 4.8% (active) | 51.8% | 13.8% | 26.3% | 6.78% (active) | 40.6% | 37% | 63% |
| O=C1/C(=C/c2ccc([N+](=O)[O-])s2)Oc2cc(Cl)ccc21 | 32.2% | -8.29% (active) | -49.5% (active) | -71.7% (active) | -49.6% (active) | -59.4% (active) | 52.1% | -10.9% (active) | 31.7% | 2.51% (active) | 0.579% (active) | -4.42% (active) | 58.8% | 2.32% (active) | -58% (active) | -73% (active) | 17.6% | -37.7% (active) | -78.4% (active) | -29.2% (active) |
